19 compounds from PubChem BioAssay (NCATS) can be followed below.

Assay [1] can be described thus: qHTS Validation Assay to Find Inhibitors of Chronic Active B-Cell Receptor Signaling (AID 485345; active means well fitted curve in the direction sought with a large enough effect in the main read-out, with a control signal flat, not every such curve was filed as active). The method, boiled down:
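TMD8 ABC-DLBCL cells with dox-inducible green luciferase–IκBα fusion and red native luciferase; compounds 46 uM–3 nM, 4 h at 37C with doxycycline in 0.5% FBS IMDM. Green/red ratio normalized to basal and 10 uM MG-132.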

For assay [2], the target named is Beta-2 adrenergic receptor (Homo sapiens) (UniProt P07550). In words: qHTS validation assay of beta-arrestin-biased ligands of beta2-adrenergic receptor (AID 485366). The method, boiled down: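 Agonism was measured as beta-arrestin recruitment to recombinant beta2-AR, releasing tTA to drive luciferase. Cells were exposed for 18 hr at 37 degrees C to a series up to 46 microM. %Activity from corrected luminescence gave concentration-response curves.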
A general note: qHTS replaces the single test concentration by a dilution series.

Assay [3] deals with ATP-dependent 6-phosphofructokinase (Trypanosoma brucei brucei) (UniProt O15648). Nature of the assay: qHTS Validation Assay to Find Inhibitors of T. brucei phosphofructokinase (AID 485368). Further: potency means the concentration at half of the fitted maximal effect. The procedure, abridged: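 ADP-Glo luminescence, two-step: residual ATP depleted, then ADP converted to ATP for luciferase. Enzyme 1.25 nM, F6P 0.5 mM, ATP 0.1 mM, pH 8.0 TEA buffer, 45 min RT. Curves fitted and classed by quality and efficacy.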

In assay [4] the target is Thioredoxin reductase 1, cytoplasmic (Rattus norvegicus) (UniProt O89049). In words: qHTS Assay for Substrates of Mammalian Selenoprotein Thioredoxin Reductase 1 (TrxR1) (AID 488772).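 Further: series mostly up to about 57 µM; a drop in NADPH fluorescence below the no-compound background marks a TrxR1 substrate.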 The procedure, abridged: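 In this dual-purpose format, potential substrates are identified from the first fluorescence read after selenite addition, not from the 8-minute delta. Rat enzyme is preincubated with NADPH and then with compound at ~22 deg C.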

For assay [5] the target is unchanged. Nature of the assay: qHTS Assay for Inhibitors of Mammalian Selenoprotein Thioredoxin Reductase 1 (TrxR1) (AID 488773). Further: nearly all actives have a fitted effect of over 40% in size. Further: potency means the concentration at half of the fitted maximal effect. The note with it: Potency: inhibition. The procedure, abridged:
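Inhibition is scored from the loss of NADPH fluorescence between first and last reads of an 8-min kinetic run. Selenite (400 uM) was the substrate, added after 15 min compound preincubation at room temperature.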

The target in assay [6] is Flap endonuclease 1 (Homo sapiens) (UniProt P39748). Nature of the assay: qHTS Validation Assay for the Inhibitors of Human Flap endonuclease 1 (FEN1) (AID 488816). Further: potency means the concentration at half of the fitted maximal effect. The method, boiled down: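 Steps: add FEN1 (10 nM reagent) or buffer only; pin compounds; hold 15 min at room temperature; start with substrate, 50 nM final; read at 0 and 15 min; correct, normalize and fit a four-parameter Hill curve.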

Assay [7] concerns the target Chromobox protein homolog 1 (Homo sapiens) (UniProt P83916). Nature of the assay: qHTS Validation Assay for Inhibitors of HP1-beta Chromodomain Interactions with Methylated Histone Tails (AID 488953). Further: nearly all actives have a fitted effect of over 50% in size. Further: potency means the concentration at half of the fitted maximal effect. The method, boiled down:
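AlphaScreen proximity signal from streptavidin donor and nickel chelate acceptor beads (final 10 ug/mL) after 30 min dark incubation. Compounds had 30 min at room temperature with preformed complex of 50 nM HP1-beta and 50 nM b-H3(1-18)K9me3 in PBS pH 7.4 with 0.01% Tween-20.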

The nature of assay [8]: Quantitative high throughput screen for delayed death inhibitors of the malarial parasite plastid, 96 hour incubation (AID 488745). Further: series mostly up to about 29 µM; nearly all actives have a fitted effect of over 70% in size. The method, boiled down: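 Decreased firefly luciferase luminescence indicates inhibited growth of reporter-integrated P. falciparum after two generations (96 h, 37 C, 5% CO2). Infected erythrocytes at 0.1% parasitemia, 2% hematocrit, in Albumax-supplemented RPMI 1640.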

Assay [9] is described as follows: Quantitative high throughput screen for delayed death inhibitors of the malarial parasite plastid, 48 hour incubation (AID 488752). Further: nearly all actives have a fitted effect of over 65% in size. The procedure, abridged:
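One-generation (48 h) growth assay: a decrease in luciferase signal from an integrated reporter in P. falciparum-infected red cells (0.1% parasitemia, 2% hematocrit) after compound exposure at 37 C indicates parasite inhibition.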

Each structure is given as a SMILES string. Results filed as inconclusive are left out. Calls of active or inactive are those of the source. Unless noted, the call rests on the fitted dose curve; in most records, active means well fitted curve in the direction sought with a large enough effect; inconclusive means small, poorly fitted or top-dose-only effect, or another doubt; inactive means no such curve, though single readings can be large; an effect the other way counts as inactive or inconclusive.

Chain of Chromobox protein homolog 1 (Homo sapiens) (P83916 whole entry, looked up): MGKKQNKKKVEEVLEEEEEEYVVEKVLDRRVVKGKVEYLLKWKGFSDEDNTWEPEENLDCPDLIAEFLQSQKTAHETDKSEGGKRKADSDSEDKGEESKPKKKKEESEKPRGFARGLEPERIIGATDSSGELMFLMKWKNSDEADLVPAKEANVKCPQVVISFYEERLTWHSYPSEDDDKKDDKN
Chain of Thioredoxin reductase 1, cytoplasmic (Rattus norvegicus) (O89049 whole entry, looked up): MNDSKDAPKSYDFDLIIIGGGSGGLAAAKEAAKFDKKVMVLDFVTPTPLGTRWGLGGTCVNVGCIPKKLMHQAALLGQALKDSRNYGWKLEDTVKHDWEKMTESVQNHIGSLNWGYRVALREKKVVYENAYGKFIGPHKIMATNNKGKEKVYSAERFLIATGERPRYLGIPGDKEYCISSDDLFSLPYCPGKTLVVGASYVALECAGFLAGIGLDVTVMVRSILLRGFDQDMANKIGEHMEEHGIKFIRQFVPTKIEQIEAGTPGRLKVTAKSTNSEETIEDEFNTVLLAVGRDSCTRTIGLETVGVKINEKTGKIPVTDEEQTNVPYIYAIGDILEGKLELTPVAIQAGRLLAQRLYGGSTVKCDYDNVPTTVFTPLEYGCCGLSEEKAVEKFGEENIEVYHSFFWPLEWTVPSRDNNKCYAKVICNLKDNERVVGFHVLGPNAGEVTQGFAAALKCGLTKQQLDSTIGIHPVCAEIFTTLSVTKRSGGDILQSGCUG
Chain of Beta-2 adrenergic receptor (Homo sapiens) (P07550 whole entry, looked up): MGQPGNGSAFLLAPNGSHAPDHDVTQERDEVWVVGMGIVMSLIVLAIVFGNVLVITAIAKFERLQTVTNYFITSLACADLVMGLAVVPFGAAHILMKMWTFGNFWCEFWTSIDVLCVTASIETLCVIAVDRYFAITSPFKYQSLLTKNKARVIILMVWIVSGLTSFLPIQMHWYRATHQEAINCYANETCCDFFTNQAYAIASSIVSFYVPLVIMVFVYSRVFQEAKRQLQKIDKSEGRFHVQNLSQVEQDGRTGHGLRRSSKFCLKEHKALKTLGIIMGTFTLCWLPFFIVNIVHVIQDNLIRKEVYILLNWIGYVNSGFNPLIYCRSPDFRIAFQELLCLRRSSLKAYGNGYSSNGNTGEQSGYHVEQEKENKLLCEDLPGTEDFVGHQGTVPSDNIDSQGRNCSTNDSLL
Chain of ATP-dependent 6-phosphofructokinase (Trypanosoma brucei brucei) (O15648 whole entry, looked up): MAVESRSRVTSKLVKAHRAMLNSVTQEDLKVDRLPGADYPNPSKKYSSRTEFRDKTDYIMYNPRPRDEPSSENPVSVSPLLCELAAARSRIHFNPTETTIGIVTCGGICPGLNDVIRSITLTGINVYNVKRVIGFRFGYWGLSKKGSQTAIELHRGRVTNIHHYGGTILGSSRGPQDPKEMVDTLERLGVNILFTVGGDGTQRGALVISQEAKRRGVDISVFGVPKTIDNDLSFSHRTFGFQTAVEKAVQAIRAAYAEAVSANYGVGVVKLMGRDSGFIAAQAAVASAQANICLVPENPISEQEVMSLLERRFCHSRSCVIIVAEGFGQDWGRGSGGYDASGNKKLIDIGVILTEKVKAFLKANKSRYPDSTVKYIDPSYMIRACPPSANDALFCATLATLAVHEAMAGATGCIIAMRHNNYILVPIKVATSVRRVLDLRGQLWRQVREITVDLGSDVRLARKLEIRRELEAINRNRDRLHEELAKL
Chain of Flap endonuclease 1 (Homo sapiens) (P39748 whole entry, looked up): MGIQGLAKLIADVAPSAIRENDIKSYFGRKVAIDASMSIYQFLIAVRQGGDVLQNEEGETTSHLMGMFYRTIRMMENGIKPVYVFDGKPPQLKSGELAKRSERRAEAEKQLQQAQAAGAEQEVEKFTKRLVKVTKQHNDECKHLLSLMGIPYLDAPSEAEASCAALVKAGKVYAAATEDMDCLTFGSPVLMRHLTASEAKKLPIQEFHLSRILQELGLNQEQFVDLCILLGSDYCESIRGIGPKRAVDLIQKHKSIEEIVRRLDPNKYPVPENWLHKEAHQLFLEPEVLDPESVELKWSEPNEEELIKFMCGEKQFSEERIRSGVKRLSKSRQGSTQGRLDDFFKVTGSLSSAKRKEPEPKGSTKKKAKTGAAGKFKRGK

Turning to `CC(=O)[C@H]1CC[C@H]2[C@@H]3CC[C@H]4C[C@](C)(O)CC[C@]4(C)[C@H]3CC[C@]12C`, the compound was classed as inactive in [1], in assay [2] and in assay [4]. Also, the Potency entry in [3], in assay [5], in assay [6] and in assay [7] was “inactive” in each case.
Regarding `COc1ccc(C(CN(C)C)C2(O)CCCCC2)cc1` (stereo not given), the compound was classed as inactive in assay [1], in [2] and in assay [4]. In [3], the Potency is 5.36 µM (active). Besides, the Potency entry in [5], in [6] and in assay [7] was “inactive” throughout.
As for `NCC1(CC(=O)O)CCCCC1`, the compound was called inactive in [1], in assay [2] and in assay [4]. For the same compound, the Potency entry in assay [8], in [9], in [5], in assay [6] and in [7] was “inactive” in each case.
Turning to `N#CC(C#N)=Cc1ccc(O)c(O)c1`, the outcome in assay [1], in assay [2] and in assay [4] was inactive. For the same compound, in assay [9], the Potency result was “inactive”. Besides, the Potency was 16.8 µM (active) in assay [5] and 18.9 µM (active) in assay [6].
Consider `CC[C@@H](CO)NC(=O)[C@@H]1C=C2c3cccc4[nH]cc(c34)C[C@H]2N(C)C1`, for which the result in [1], in [2] and in assay [4] was inactive.
On to `CCCC(C)(COC(N)=O)COC(=O)NC(C)C` (stereo not given), for which the call in [1], in [2] and in assay [4] was inactive. For the same compound, the Potency entry in assay [8], in assay [9], in assay [5] and in [6] was “inactive” throughout. The Potency in assay [7] is 0.006 µM (active).
As for `NCC(CC(=O)O)c1ccc(Cl)cc1` (stereo not given), the compound was classed as inactive in assay [1], in assay [2] and in assay [4]. For the same compound, the Potency result in [8], in [9], in assay [5], in assay [6] and in assay [7] was “inactive” in each case.
With `NCC(O)c1ccc(O)cc1` (stereo not given), the compound was classed as inactive in assay [1], in [2] and in [4]. In addition, the Potency entry in assay [8], in [9], in [5], in [6] and in assay [7] was “inactive” in each case.
Turning to `NN=C(N)N`, the compound was classed as inactive in [1], in assay [2] and in assay [4]. Moreover, the Potency result in assay [3], in [8], in assay [9], in [5], in assay [6] and in [7] was “inactive” throughout.
As to `CNCC(O)c1ccc(O)cc1` (stereo not given), the compound was called inactive in assay [1], in [2] and in [4]. Further, the Potency result in assay [3], in assay [8], in [9], in [6] and in assay [7] was “inactive” throughout.
Consider `CCCN1CCC[C@@H]2Cc3[nH]ncc3C[C@H]21`, for which the compound was classed as inactive in assay [1], in assay [2] and in assay [4]. In addition, the Potency result in assay [3], in [5], in [6] and in assay [7] was “inactive” each time.
Turning to `Nc1ccncc1`, the outcome in [1], in assay [2] and in assay [4] was inactive. Moreover, the Potency result in assay [8], in [9], in [5] and in assay [6] was “inactive” throughout.
In the case of `CC(=O)[C@H]1CC[C@H]2[C@@H]3CC[C@H]4C[C@H](O)CC[C@]4(C)[C@H]3C(=O)C[C@]12C`, the call in assay [1], in assay [2] and in assay [4] was inactive. Also, the Potency result in assay [3], in [8], in assay [9], in assay [5], in assay [6] and in [7] was “inactive” in each case.
In the case of `CC(C)=CCOc1c2occc2cc2ccc(=O)oc12`, the compound was called inactive in [1], in assay [2] and in assay [4]. The Potency result in [5] and in [6] was “inactive” throughout.
As for `O=C1NCN(c2ccccc2)C12CCN(CC1COc3ccccc3O1)CC2` (stereo not given), the call in [1], in assay [2] and in assay [4] was inactive. The Potency entry in assay [3], in assay [8], in assay [9], in [5] and in [6] was “inactive” each time.
Consider `Cc1cccc(C)c1NC(=O)CN1CCCC1=O`, for which the outcome in assay [1], in assay [2] and in assay [4] was inactive. Also, the Potency result in assay [3], in assay [5], in assay [6] and in assay [7] was “inactive” throughout.
Take `Cc1cccc(C)c1NC1=NCCCS1`: the outcome in assay [1], in assay [2] and in assay [4] was inactive. Also, the Potency entry in assay [3], in [9], in [5] and in assay [7] was “inactive” in each case.
For `CCCN1CCC[C@@H]2Cc3nc(N)ncc3C[C@H]21`, the call in [1], in [2] and in assay [4] was inactive. Moreover, the Potency entry in assay [3], in assay [8], in assay [9], in [5], in [6] and in [7] was “inactive” throughout.
With `Cc1ncc(CNC(=O)N(CCCl)N=O)c(N)n1`, the compound was called inactive in assay [1], in assay [2] and in assay [4]. In addition, the Potency entry in assay [3], in [8], in assay [9], in assay [5], in assay [6] and in assay [7] was “inactive” throughout.
